Rows were chosen to be rich in hits. Some 12% of all compounds tested hit in one or more screens of this group.
USP30 inh: blocks human USP30 ubiquitin-rhodamine cleavage; inhibition, % at 25 µM; hit rate 5.3% among 47,000; Q70CQ3; purified USP30, Ub-rhodamine cleavage fluorescence
USP28 block: inhibitors of human USP28 deubiquitinase; Q96RU2; hit rate 3% among 47,000; purified USP28, Ub-rhodamine cleavage fluorescence, 30 min; AID 1645857; inhibition, % at 25 µM
Target sequence (Q96RU2 whole entry, looked up): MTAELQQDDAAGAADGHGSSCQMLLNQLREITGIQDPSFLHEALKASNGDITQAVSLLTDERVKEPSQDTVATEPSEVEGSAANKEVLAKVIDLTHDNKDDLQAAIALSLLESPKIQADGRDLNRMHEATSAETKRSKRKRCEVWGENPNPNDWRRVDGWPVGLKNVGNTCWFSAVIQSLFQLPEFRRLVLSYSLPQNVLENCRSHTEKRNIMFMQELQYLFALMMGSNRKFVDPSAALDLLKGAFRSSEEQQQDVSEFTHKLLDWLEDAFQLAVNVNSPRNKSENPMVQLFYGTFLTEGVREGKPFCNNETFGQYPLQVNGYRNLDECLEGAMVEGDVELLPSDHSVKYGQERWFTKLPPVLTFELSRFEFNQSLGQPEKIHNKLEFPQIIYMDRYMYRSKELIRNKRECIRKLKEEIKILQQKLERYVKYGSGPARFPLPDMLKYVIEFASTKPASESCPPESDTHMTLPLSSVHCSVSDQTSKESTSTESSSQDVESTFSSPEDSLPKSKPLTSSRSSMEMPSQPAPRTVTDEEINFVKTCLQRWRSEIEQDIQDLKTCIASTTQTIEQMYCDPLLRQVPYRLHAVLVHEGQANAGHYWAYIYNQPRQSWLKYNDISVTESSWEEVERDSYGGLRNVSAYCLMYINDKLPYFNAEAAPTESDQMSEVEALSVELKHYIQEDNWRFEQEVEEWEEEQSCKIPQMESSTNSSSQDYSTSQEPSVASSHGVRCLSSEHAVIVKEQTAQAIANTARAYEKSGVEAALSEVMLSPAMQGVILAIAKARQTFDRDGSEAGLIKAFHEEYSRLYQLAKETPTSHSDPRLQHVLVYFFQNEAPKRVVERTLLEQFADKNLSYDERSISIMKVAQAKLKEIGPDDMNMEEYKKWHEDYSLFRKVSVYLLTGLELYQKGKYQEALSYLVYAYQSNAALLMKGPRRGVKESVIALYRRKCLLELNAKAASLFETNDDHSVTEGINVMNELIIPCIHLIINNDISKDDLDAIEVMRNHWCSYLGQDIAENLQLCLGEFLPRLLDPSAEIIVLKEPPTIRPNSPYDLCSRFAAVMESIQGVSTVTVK
USP17 block: blocks human USP17 ubiquitin-rhodamine cleavage; purified USP17, Ub-rhodamine cleavage fluorescence, 3 h; inhibition, % at 50 µM; hit rate 6.5% among 47,000; AID 1645855
OTUD3 inh: inhibitors of human OTUD3 deubiquitinase; hit rate 0.7% among 47,000; inhibition, % at 25 µM; purified OTUD3, Ub-rhodamine fluorescence, 2 h; Q5T2D3
Numbers stand for hits; 0 = inactive; - = not tested or not shown. Cut-off read from the data, not from the text of the source: active = inhibition above about 30%; inactive = the rest.

SMILES | USP30 inh | USP28 block | USP17 block | OTUD3 inh
NC(=O)c1nc(-c2ccccn2)nc2c1[nH]c(=O)n2-c1ccc2c(c1)OCO2 | 43 | 0 | 43 | 45
Fc1cccc(CN2CCCC(c3[nH]nc4nccnc34)C2)c1 (stereo unspecified) | 0 | 0 | 0 | 0
O=C(CNc1nc(CN2CCOCC2)nc2scc(-c3ccccc3)c12)Nc1ccc(F)c(F)c1 | 0 | 0 | 0 | 0
O=C(Nc1ccc2c(c1)OCO2)C1CCN(Cc2nc3ccccc3s2)CC1 | 0 | 69.9 | 0 | 0
COc1ccc(CNC(=O)CCc2nnc3n(Cc4ccccc4Cl)c(=O)c4ccccc4n23)cc1 | 40 | 36 | 43 | 33
Cc1cc(C)c(NC(=O)CSC2=C(C#N)C(c3ccc(C)o3)C3=C(CCCC3=O)N2)c(C)c1 (stereo unspecified) | 35 | 31 | 0 | 0
Clc1ccc(OCc2nc(-c3ccn4cnnc4c3)no2)cc1 | 0 | 45 | 0 | 0
CCn1c(SCC(=O)NCCc2ccccc2)nnc1-c1ccc2c(c1)OCCO2 | 0 | 0 | 0 | 0
Cc1ccc(O)c(-c2cc(C(=O)Nc3ccccc3Cl)[nH]n2)c1 | 0 | 0 | 68 | 0
COc1ccc(Br)c(-c2nc(CS(=O)(=O)c3ccc(F)cc3)no2)c1 | 38.4 | 0 | 0 | 0
Cc1ccc(C)c(NC(=O)NCCc2cn(C)c3ncccc23)c1 | 0 | 0 | 37 | 0
COCCn1c(=O)[nH]c2cc(C(=O)NC3CCC(C)CC3)ccc2c1=O (stereo unspecified) | 0 | 0 | 0 | 0
CCOc1ccc2nc(-n3nc(C)c4c3NC(=O)CC4c3cc(C)sc3C)sc2c1 (stereo unspecified) | 36.0 | 0 | 0 | 0
COc1ccc(C2c3c(C)nn(-c4ccccc4)c3N=C3C(=O)Nc4ccccc4N32)cc1 (stereo unspecified) | 0 | 0 | 0 | 0
COc1ccccc1CC(=O)N(C)C(c1ccccc1)c1ccccc1 | 52 | 0 | 0 | 35
O=C(c1cnccn1)N1CCCC(c2ncc(Cc3cccc(Cl)c3)o2)C1 (stereo unspecified) | 0 | 0 | 0 | 0
CNC(=O)c1cc(CC2CCCN(S(C)(=O)=O)CC2)ncn1 (stereo unspecified) | 0 | 0 | 0 | 0
CC(C)CCn1c(=O)c2ccccc2n2c(CCC(=O)NCc3cccnc3)nnc12 | 0 | 0 | 0 | 0
COC1=CC(=O)c2c(O)c(C)c(CC(C)=O)c(O)c2C1=O | 0 | 0 | 64 | 0
O=C(Nc1ccc(F)cc1)c1noc2c1CCc1sccc1-2 | 0 | 0 | 35.8 | 0
CCc1ccccc1NC(=O)COc1ccccc1-c1nnc(-c2ccccc2)o1 | 38 | 0 | 53 | 0
CCc1nnc(C2CCN(C(=O)c3ccccc3Cl)CC2)s1 | 0 | 0 | 0 | 0
O=S1(=O)CCN(Cc2cccnc2)c2c(Oc3ccccc3)nc(F)c(Cl)c21 | 0 | 0 | 0 | 0
COc1cc2c(cc1OC)-c1cc(Oc3ccccc3C)nc(=O)n1CC2 | 0 | 0 | 0 | 0
O=C(CCc1nnc2n(Cc3ccccc3)c(=O)c3ccccc3n12)N1CCC(Cc2ccccc2)CC1 | 38 | 0 | 0 | 0
SMILES | USP30 inh | USP28 block | USP17 block | OTUD3 inh
COc1ccc2cc(CN(Cc3cccnc3)C(=O)NCc3ccccc3)c(=O)[nH]c2c1 | 0 | 0 | 0 | 0
CCc1ccc(C)nc1N | 0 | 0 | 0 | 0
CC(=O)c1cccc(NC(=O)c2cc3cccnc3n(C)c2=O)c1 | 0 | 0 | 0 | 0
Cc1ccc(Cn2c(CCNC(=O)c3ccc(Cl)cc3)nc3ccccc32)cc1 | 52 | 0 | 68 | 0
COc1cc(O)c2c(c1O)C(=O)c1cc(C)ncc1C2=O | 0 | 0 | 43 | 0
CCCc1ccc(S(=O)(=O)N2CCc3nc(N4CCOCC4)[nH]c(=O)c3CC2)cc1 | 0 | 0 | 0 | 0
O=C(c1ccco1)[C@@H]1[C@@H]2CCCN2[C@]2(C(=O)Nc3c(Cl)cccc32)[C@@]12C(=O)Nc1ccccc12 | 0 | 0 | 0 | 0
COc1ccccc1CNC(=O)CCc1cn(Cc2ccc(Cl)cc2)c2ccccc12 | 0 | 0 | 32 | 0
CC(C)(C)c1ccc(NC(=O)N2CCCN(Cc3ccccc3)CC2)cc1 | 0 | 0 | 0 | 0
COc1ccccc1C(CNC(=O)c1ccc(OCC(C)C)cc1)N(C)C (stereo unspecified) | 0 | 0 | 0 | 0
N#Cc1c(F)cccc1N1CCC(C2CCCCCN2C(=O)C2CC2)CC1 (stereo unspecified) | 34 | 0 | 0 | 0
CC(=O)c1sc(NC(=O)/C=C/c2ccccc2)nc1-c1ccccc1 | 0 | 0 | 74 | 0
COc1ccccc1CNC(=O)CS(=O)(=O)Cc1nc(-c2ccccc2F)oc1C | 0 | 0 | 58 | 0
Cc1cn2c(=O)cc(COC(=O)c3ccc(NC(=O)c4ccccc4)cc3)nc2s1 | 0 | 0 | 39 | 0
COc1ccc(C(=O)C(C)OC(=O)c2cccc(S(=O)(=O)Nc3cc([N+](=O)[O-])ccc3OC)c2)c(OC)c1 (stereo unspecified) | 31 | 0 | 0 | 0
CN1CCN(C(c2cccnc2)c2oc3ccccc3c2NC(=O)c2ccccc2)CC1 (stereo unspecified) | 0 | 0 | 0 | 0
Cc1scc2nc(C(=O)Nc3ccc4c(c3)OCO4)nc(N3CCOCC3)c12 | 0 | 32 | 0 | 0
Cc1ccc(-c2nnc(NC(=O)C3CCCCC3)o2)c(C)c1 | 0 | 0 | 38 | 0
O=C(CSc1ccccc1)Nc1cccc2nsnc12 | 0 | 0 | 32 | 0
Cc1ccc(NC(=O)c2noc3c2CCc2sccc2-3)cc1Cl | 0 | 0 | 0 | 0
O=C(c1ccnc(N2CCCC2)c1)N1CCOC2(CC=CCN(Cc3ccccc3)C2=O)C1 (stereo unspecified) | 0 | 0 | 0 | 0
O=C(CN1CCOCC1)Nc1nc(-c2ccc3c(c2)CCN3C(=O)C2CC2)cs1 | 0 | 0 | 0 | 0
COc1ccc(-c2cc(C(=O)NCCC3=CCCCC3)nn2C2CCS(=O)(=O)C2)cc1 (stereo unspecified) | 0 | 43.4 | 0 | 0
COc1ccc2c(c1)CC(C(=O)NCc1ccccc1)CO2 (stereo unspecified) | 0 | 0 | 0 | 0
O=C(CN(c1ccccc1)S(=O)(=O)c1ccccc1)Oc1cc(Cl)ccc1Cl | 34 | 0 | 0 | 0
SMILES | USP30 inh | USP28 block | USP17 block | OTUD3 inh
Cc1cc(C)c(S(=O)(=O)Nc2cc(C(=O)O)ccc2N2CCN(C)CC2)c(C)c1 | 0 | 0 | 0 | 0
O=C(Cn1c(COc2ccccc2)nc2ccccc21)Nc1cc(Cl)cc(Cl)c1 | 31 | 0 | 0 | 0
O=C(c1ccc[nH]1)N1C[C@H](OCC2CCOCC2)[C@H]2COC[C@H]21 | 0 | 0 | - | 0
COc1ccc(S(=O)(=O)c2ccc(NC(=O)c3cccc(Cl)c3)cc2C#N)cc1 | 0 | 0 | 32.5 | 0
CC1CN(C(=O)c2c[nH]c3ccccc3c2=O)CC(C)(C)O1 (stereo unspecified) | 0 | 0 | 0 | 0
COc1ccc(-c2nonc2NC(=O)Cc2ccccc2)cc1 | 0 | 0 | 0 | 0
CCn1c(=O)c(C(=O)N2CCN(c3ccc(F)cc3)CC2)nc2cccnc21 | 0 | 0 | 0 | 0
CC(C)C(=O)Nc1nc2ccc(CCC(=O)NCc3ccc4c(c3)OCO4)cc2s1 | 38 | 0 | 0 | 0
CC(C)c1c(C(=O)Nc2cccc(C(=O)NCC(F)(F)F)c2)cnn1-c1ccccn1 | 0 | 0 | 0 | 0
